In PubChem BioAssay AID624330 (Southern Research Specialized Biocontainment Screening …, 2012):
About 2,100 (0.62%) of roughly 340,000 compounds were called active.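 Rule for the calls: active = first-screen hits whose inhibition reached a set limit at any dose in the follow-up dose series; inconclusive = inhibition above the set first-screen limit but never retested; inactive = the rest.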 These entries were drawn from the full list. Measured potencies and affinities stand elsewhere.

Target: Rac GTPase-activating protein 1 (Homo sapiens) (UniProt Q9H0H5)
Sequence (Q9H0H5 whole entry, looked up): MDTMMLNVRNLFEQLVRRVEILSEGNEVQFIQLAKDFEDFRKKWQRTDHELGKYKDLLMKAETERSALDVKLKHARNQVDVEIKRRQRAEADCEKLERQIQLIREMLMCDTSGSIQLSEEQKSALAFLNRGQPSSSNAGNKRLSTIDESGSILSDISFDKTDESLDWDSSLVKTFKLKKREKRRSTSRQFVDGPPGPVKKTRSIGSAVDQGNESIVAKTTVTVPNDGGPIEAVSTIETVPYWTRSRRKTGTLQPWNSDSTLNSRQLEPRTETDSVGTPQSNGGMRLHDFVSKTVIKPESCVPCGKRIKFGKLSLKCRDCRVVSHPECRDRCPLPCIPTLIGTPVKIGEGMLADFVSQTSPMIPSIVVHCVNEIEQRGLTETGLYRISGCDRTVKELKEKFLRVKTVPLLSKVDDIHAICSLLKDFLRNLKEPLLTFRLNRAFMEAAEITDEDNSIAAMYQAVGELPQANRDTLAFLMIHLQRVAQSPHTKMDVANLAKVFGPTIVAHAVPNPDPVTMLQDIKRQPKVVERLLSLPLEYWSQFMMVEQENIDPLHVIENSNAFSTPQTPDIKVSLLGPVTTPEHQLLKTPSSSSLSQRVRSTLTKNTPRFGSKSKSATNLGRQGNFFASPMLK
Test: MgcRacGAP GTPase-activating activity inhibitors, confirmation, biochemical, ADP Hunter fluorescence, primary and confirmatory (AID 624330);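 note: fluorescence reports GDP produced by GAP-driven GTP hydrolysis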
Conditions: MgcRacGAP-stimulated Rac1 GTP hydrolysis, at 30 µM, stronger effect = higher value, GST-tagged Rac1 F28L mutant substrate

Compound	inhibition
O=C(C1CCN(S(=O)(=O)c2cccc3nsnc23)CC1)N1CCc2ccccc2C1	-5.35% (inactive)
Cn1c(-c2ccc(F)cc2)cnc1NCc1ccccc1	25.3% (inactive)
Cn1c(-c2ccc(F)cc2)cnc1NCc1ccc(C#N)cc1	24.6% (inactive)
COc1ccc(N2C(=O)C3CC(C)=C(C)CC3C2=O)c(OC)c1 (stereo not drawn)	0.34% (inactive)
O=C(c1ccccc1)c1ccccc1N1C(=O)C=CC1=O	17.1% (inactive)
O=C1C=CC(=O)N1c1ccccn1	7.4% (inactive)
COc1cc(N2C(=O)C=CC2=O)c(OC)cc1Cl	-11.4% (inactive)
CCCc1cc(=O)[nH]c(SCC(=O)Nc2ccc(C)c(S(=O)(=O)N3CCCCC3)c2)n1	6.98% (inactive)
COc1cccc(OC)c1C(=O)N1CCN(c2ccccn2)CC1	6.84% (inactive)
COC(=O)c1c(NC(=O)c2cccnc2)sc(C(=O)N(C)C)c1C	4.99% (inactive)
COc1ccc(-c2cc(-c3ccc(OC)c(OC)c3)n[nH]2)c(O)c1	8.89% (inactive)
COc1ccc(-c2cncnc2-c2ccc(OC)cc2O)cc1	2.33% (inactive)
COc1ccc(-c2nc(N)ncc2-c2ccccc2OC)c(O)c1	5.57% (inactive)
COc1ccc(-c2cc3cc(OC)c(OC)cc3c(C)n2)cc1	6.65% (inactive)
COc1ccc(-c2cc(-c3ccccc3O)[nH]n2)cc1OC	13.3% (inactive)
COc1ccc(-c2cc3cc(OC)c(OC)cc3c(C)n2)cc1C	6.32% (inactive)
COc1ccccc1-c1c(-c2ccc(O)cc2O)n[nH]c1C(F)(F)F	13.8% (inactive)
COc1ccc(-c2c(-c3ccc(O)cc3O)n[nH]c2C(F)(F)F)cc1	9.47% (inactive)
COc1ccc(CNC(=O)C2CCCN(c3nn4c(=O)cc(C)nc4s3)C2)cc1 (stereo not drawn)	12.2% (inactive)
CC1C2Cn3c(nc4ccccc43)C1N(C(C)C)O2 (stereo not drawn)	10.4% (inactive)
Nc1ccc(C(=O)O)cc1S(=O)(=O)O	14.3% (inactive)
CCOC(=O)c1cnc2c(Cl)c(Cl)ccc2c1NCCN1CCOCC1	8.14% (inactive)
O=C(NC(=S)Nc1ccccc1Br)C1CCCCC1	13% (inactive)
CCCN(CC(=O)Nc1ccccc1C)C(=O)C1CCN(S(=O)(=O)c2ccc3c(c2)OCCO3)CC1	4.31% (inactive)
O=C(CCc1ccccc1)n1nc(-c2ccccc2)nc1NCc1ccco1	7.46% (inactive)

Compound	inhibition
COc1ccc(-c2nc(CCl)cs2)cc1OC	1.88% (inactive)
COc1ccc(-c2nc(C(=O)O)cs2)cc1OC	-2.83% (inactive)
CCOc1ccc(-c2cc(C(=O)OC)[nH]n2)cc1	0.73% (inactive)
CN(C)S(=O)(=O)c1ccc(C(=O)Nc2cccc(S(=O)(=O)NC3=NCCC3)c2)cc1	3.74% (inactive)
O=[N+]([O-])c1ccc(N2CCN(c3cccc(Cl)c3)CC2)cn1	8.34% (inactive)
Cn1c(-c2ccccc2)c(C(=O)CC#N)c2ccccc21	5.99% (inactive)
Cn1c(-c2ccccc2)c(C(=O)CCl)c2ccccc21	-6.3% (inactive)
COc1cc(-c2cc(C(=O)O)c3cc4ccccc4cc3n2)cc(OC)c1OC	11.4% (inactive)
COc1ccc(-c2cc(C(=O)Nc3ccc(C(N)=O)cc3)c3ccccc3n2)cc1OC	12.9% (inactive)
COc1ccc(-c2cc(C(=O)Nc3ccc(S(N)(=O)=O)cc3)c3ccccc3n2)cc1OC	-3.78% (inactive)
CCOc1ccc2nc(-c3ccc(OC)c(OC)c3)cc(C(=O)O)c2c1	11.1% (inactive)
O=C(Nc1ccc(NC(=O)C2CC2)cn1)c1ccccc1	9.99% (inactive)
COc1ccccc1-c1noc(-c2ccccc2C(=O)NCc2ccco2)n1	4.73% (inactive)
Cc1ccc(C)n1CCN1CCN(S(=O)(=O)c2ccc(F)cc2F)CC1	4.22% (inactive)
S=c1[nH]nc(-c2ccco2)n1/N=C/c1ccc(Cl)c(Cl)c1	7.47% (inactive)
S=c1[nH]nc(-c2ccco2)n1/N=C/c1ccccc1Cl	14.4% (inactive)
S=c1[nH]nc(-c2ccco2)n1/N=C/c1cccc(Cl)c1	12% (inactive)
S=c1[nH]nc(-c2ccco2)n1/N=C/c1c(Cl)cccc1Cl	8.7% (inactive)
COc1cccc(NC(=O)CN(C)C(=O)CSc2nc3ccccc3s2)c1	-3.45% (inactive)
CCOc1ccc(N2C(=O)CC(NCCc3ccc(S(N)(=O)=O)cc3)C2=O)cc1 (stereo not drawn)	9.91% (inactive)
O=C(O)[C@H]1CCCC[C@H]1C(=O)Nc1ccc(S(=O)(=O)N2CCCCC2)cc1	6.35% (inactive)
CCOc1ccc(/C=N/NC(=O)c2ccc(Cn3cc(Br)cn3)o2)cc1	-8.44% (inactive)
CC(=O)C(=Nc1ccc(Cl)cc1Cl)NNc1cccc(Cl)c1	22.6% (inactive)
CC1CC(C)CN(CCOc2cccc(Cl)c2Cl)C1 (stereo not drawn)	18.8% (inactive)
COC(=O)c1ccccc1OCCN1CCCCCC1	24.5% (inactive)

Compound	inhibition
CCOc1ccccc1OCCN1CCC(Cc2ccccc2)CC1	11.1% (inactive)
CC1CN(CCOc2cccc(Oc3ccccc3)c2)CC(C)O1 (stereo not drawn)	19.8% (inactive)
Clc1cccc(OCCCN2CCCC2)c1Cl	19% (inactive)
c1ccc(Oc2cccc(OCCCCN3CCCC3)c2)cc1	18.1% (inactive)
CCC(=O)c1ccccc1OCCCN1CCC(Cc2ccccc2)CC1	16.5% (inactive)
CCN1CCN(Cc2ccc(OCc3ccccc3)c(OC)c2)CC1	14.4% (inactive)
CCc1ccc(/C([O-])=C(/C(=S)NCCN2CCOCC2)[n+]2ccccc2)cc1	-2.62% (inactive)
CC[C@]12c3[nH]c4ccc(Cl)cc4c3CCN1C(=O)[C@@H](CC(=O)NCc1ccco1)C[C@@H]2C(=O)N1CCN(C(=O)C2CC2)CC1	9.23% (inactive)
CC12CCC(=O)N1C(C(=O)N1CCN(S(=O)(=O)c3ccccc3F)CC1)CS2 (stereo not drawn)	2.86% (inactive)
CCOC(=O)c1ccc2c(c1)nc(-c1ccc(F)cc1)c1nccn12	0.78% (inactive)
COc1ccc(CN2CCOCCOCCOCCOCCOCC2)cc1	12.1% (inactive)
CCC(=O)Nc1cccc(NC(=O)CN2CCN(c3ccccc3OC)CC2)c1	9.77% (inactive)
Cc1ccc(C2(C)NC(=O)N(CC(=O)N(c3ccccc3)C3CCS(=O)(=O)C3)C2=O)cc1 (stereo not drawn)	-6.22% (inactive)
CCN(CC)S(=O)(=O)c1cccc(C(=O)NN2Cc3ccccc3C2=N)c1	-4.56% (inactive)
CCn1c(SCC(=O)Nc2cc(C)on2)nnc1-c1cccc(C)c1	7.99% (inactive)
CCn1c(SCC(=O)Nc2ccc(C)cc2)nnc1-c1ccc(O)cc1	5.22% (inactive)
C=CCn1c(SCC(=O)NNC(=O)Nc2ccc(C)cc2)nnc1-c1ccccc1	1.01% (inactive)
C=CCn1c(SCC(=O)Nc2ccc3c(c2)OCO3)nnc1-c1ccccc1	6.23% (inactive)
Cc1csc(=O)n1CCC(=O)OCC(=O)Nc1ccc(Cl)cn1	4.45% (inactive)
CCOc1ccc(S(=O)(=O)N/N=C(\C)C2CCCCC2)cc1	3.81% (inactive)
CCCCOc1ccc(/C=N/NC(=O)c2csc(C)c2C)cc1	16.6% (inactive)
COc1cccc(-n2nnc3c(=O)n(CC(=O)N4CCC(C)CC4)cnc32)c1	11.4% (inactive)
CCOc1ncccc1C(=O)OCC(=O)NCc1ccccc1	5.95% (inactive)
O=C(CN1CCCCC1)Nc1ccccc1-c1ccccc1	6.84% (inactive)
O=C(CN1CCN(C2CCCCC2)CC1)Nc1cccc2ccccc12	15.3% (inactive)

Compound	inhibition
Cc1cc(C)cc(OCC(=O)N2CCN(c3ncccn3)CC2)c1	1.56% (inactive)
COc1ccc(CC(=O)Oc2cc(C)ccc2C)cc1	4.1% (inactive)
Cc1cccc(OCC(=O)Oc2ccc(Cl)cc2)c1	14.7% (inactive)
Cc1ccc(OC(=O)COc2ccccc2C)cc1	9.41% (inactive)
Cc1ccc(OCC(=O)Oc2ccc(C(C)C)cc2)cc1	15.2% (inactive)
COc1ccc(OC(=O)COc2ccc(Cl)cc2)cc1	10.7% (inactive)
COc1ccc(N(C(=O)COc2cccc(C)c2)S(=O)(=O)c2ccc(C)cc2)cc1	7.24% (inactive)
Cc1ccc(C(=O)C[n+]2ccc(-c3nnc4n3CCC4)cc2)cc1	-12.9% (inactive)
CN(C(=O)CSc1nnc(-c2ccccc2F)n1N)C1CCCCC1	4.13% (inactive)
Cc1noc(C)c1NC(=O)NCCN1CCN(Cc2ccccc2)CC1	11.3% (inactive)
CCOc1ccc2[nH]c(=O)c(CN(CCN3CCCC3)C(=S)Nc3ccccc3OC)cc2c1	3.77% (inactive)
C=CCc1ccccc1OCC(=O)N/N=C/c1ccc(OC(C)=O)cc1OC(C)=O	-0.28% (inactive)
C1=CC2=NC34CCCCC3CC3=C(CCCC3)N4C2=CC1=NC1CCCCC1 (stereo not drawn)	11.1% (inactive)
CCOc1ccc(NC(=O)NC2CCCc3ccccc32)cc1 (stereo not drawn)	13.3% (inactive)
COc1ccc(CNC2CCCc3ccccc32)cc1OC (stereo not drawn)	6.79% (inactive)
CCOc1ccc(N=Nc2ccc(O)c3ncccc23)cc1	5.89% (inactive)
CCOc1ccc2[nH]c3ncccc3c(=O)c2c1	3.15% (inactive)
COc1cc(/C=N/NC(=O)c2ccoc2C)cc(OC)c1O	21.6% (inactive)
COc1ccc(/C=N/NC(=O)c2cc(C)oc2C)cc1OC	3.85% (inactive)
COc1ccc(/C=N/NC(=O)c2ccoc2C)cc1OC	6.81% (inactive)
COc1cc(/C=N/NC(=O)c2cc(C)oc2C)ccc1OCc1ccccc1	5.24% (inactive)
COc1cc(/C=N/NC(=O)c2cc(C)oc2C)cc(OC)c1OC	-1.5% (inactive)
COc1ccc(/C=N/NC(=O)c2cc(C)oc2C)cc1OCc1ccccc1	11.1% (inactive)
